Among all 310,000 compounds or so, about 14,000 (4.5%) showed an effect of 50% or more. The effect is printed as a negative number. The sample holds strong results, similar compounds and a random draw of the others, so the mix is not that of the screen.
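Further: peak tail current of the secondary pulse compared with the same well before compound.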

Sequence of human ether-à-go-go-related gene (hERG) potassium channel (Q12809 whole entry, looked up): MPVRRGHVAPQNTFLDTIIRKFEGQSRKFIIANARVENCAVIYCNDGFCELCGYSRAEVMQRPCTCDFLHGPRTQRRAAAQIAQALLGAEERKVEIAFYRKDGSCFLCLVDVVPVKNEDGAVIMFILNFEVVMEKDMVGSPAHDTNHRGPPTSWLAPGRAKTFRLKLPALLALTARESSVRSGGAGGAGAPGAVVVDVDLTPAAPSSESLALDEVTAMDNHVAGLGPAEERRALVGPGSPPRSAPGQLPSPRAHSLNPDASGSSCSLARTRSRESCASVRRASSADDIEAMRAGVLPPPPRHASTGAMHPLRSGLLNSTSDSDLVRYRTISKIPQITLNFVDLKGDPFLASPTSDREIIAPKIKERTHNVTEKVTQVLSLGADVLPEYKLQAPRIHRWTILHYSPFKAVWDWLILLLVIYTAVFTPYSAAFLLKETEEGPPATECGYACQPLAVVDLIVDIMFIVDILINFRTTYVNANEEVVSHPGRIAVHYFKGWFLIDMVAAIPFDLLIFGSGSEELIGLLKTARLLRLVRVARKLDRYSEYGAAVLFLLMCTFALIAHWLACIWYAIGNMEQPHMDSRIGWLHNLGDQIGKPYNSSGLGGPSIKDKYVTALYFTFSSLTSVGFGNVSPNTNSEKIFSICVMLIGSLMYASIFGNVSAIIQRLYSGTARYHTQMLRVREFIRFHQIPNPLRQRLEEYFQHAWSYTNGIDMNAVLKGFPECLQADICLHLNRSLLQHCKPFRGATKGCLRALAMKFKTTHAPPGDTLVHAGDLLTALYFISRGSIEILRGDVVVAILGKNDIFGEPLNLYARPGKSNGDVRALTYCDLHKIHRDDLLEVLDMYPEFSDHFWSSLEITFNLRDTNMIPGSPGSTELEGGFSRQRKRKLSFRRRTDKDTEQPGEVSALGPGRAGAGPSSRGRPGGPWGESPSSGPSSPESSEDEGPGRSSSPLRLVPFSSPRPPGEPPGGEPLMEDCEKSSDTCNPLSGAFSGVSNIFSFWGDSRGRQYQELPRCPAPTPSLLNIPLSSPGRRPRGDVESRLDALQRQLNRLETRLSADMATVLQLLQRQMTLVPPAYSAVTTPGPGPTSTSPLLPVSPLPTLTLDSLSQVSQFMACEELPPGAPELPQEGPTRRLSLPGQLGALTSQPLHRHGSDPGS

This experiment addresses human ether-à-go-go-related gene (hERG) potassium channel (human, UniProt Q12809). The experiment in a line: primary screen, population patch clamp on CHO cells stably expressing hERG; higher = less effect of the substance.
`CNc1ccc(Cl)cc1C(N)=O`: the “hERG current change (%, negative = inhibition) at 10uM” value came out at 26.1%.
As for `CN1CCN(c2oc(-c3ccc([N+](=O)[O-])cc3)nc2C#N)CC1`, the “hERG current change (%, negative = inhibition) at 10uM” value is -66.1%.
With `Fc1ccc(C2=CC(c3ccco3)n3nnnc3N2)cc1` (centres unmarked), the “hERG current change (%, negative = inhibition) at 10uM” value is on record as -6.76%.
For `CC1(C)Cc2cccc(OCC(O)CNCc3ccccn3)c2O1.Cl` (centres unmarked) the value was -25.1%; for `CCN(CC)CCn1c2c(c(SCC(=O)Nc3nccs3)nc1=O)CCCC2`, -59.5%; for `COc1cc(C(=O)N(Cc2ccc(C)o2)C2CCS(=O)(=O)C2)cc(OC)c1OC` (centres unmarked), 14.4%.
With `O=C(CCC1CCCCC1)NNC(=O)c1cnccn1`, the “hERG current change (%, negative = inhibition) at 10uM” value amounted to -4.92%.
Next, `COc1ccc(CNCC(O)COc2ccc(C(C)(C)c3ccccc3)cc2)cc1.O=C(O)C(=O)O` (centres unmarked): -12.3%; `CC(OC(=O)c1cc(Br)ccc1O)C(=O)NC1(C#N)CCCCC1` (centres unmarked): 27.3%; `CC(=O)NC(Cc1ccccc1C)C(=O)NC1CCN(c2ncccc2[N+](=O)[O-])CC1` (centres unmarked): -1.73%.
Turning to `CCCS(=O)(=O)c1c(S(=O)(=O)CCC)c2cc(-c3ccncc3)ccn2c1C(=O)OC`, the “hERG current change (%, negative = inhibition) at 10uM” value is on record as -50.2%.
On to `COC1CCN(C(=O)c2ccc(OC3CCN(CCc4ccccc4)CC3)cc2)CC1`, for which the “hERG current change (%, negative = inhibition) at 10uM” value is listed as -29.8%.
Take `CC(=O)OC1c2c(ccc3ccc(=O)oc23)OC(C)(C)C1OC(=O)CC(C)C` (centres unmarked): the “hERG current change (%, negative = inhibition) at 10uM” value is on record as -30.4%.
For the molecule `Cc1ccc(-n2nnnc2SCC(=O)Nc2cccc(NC(=O)c3ccco3)c2)cc1C`, the “hERG current change (%, negative = inhibition) at 10uM” value was -6.49%.
On to `CC(=O)c1ccc(N2CCN(S(=O)(=O)c3ccc4ccccc4c3)CC2)cc1`, for which the “hERG current change (%, negative = inhibition) at 10uM” value is given as 3.28%.
With `O=C(Cn1c(=O)c2sccc2n(Cc2ccc([N+](=O)[O-])cc2)c1=O)NCCc1ccccc1`, the “hERG current change (%, negative = inhibition) at 10uM” value is -49%.
Take `COc1cc(NS(=O)(=O)c2ccc(N/C=C(\C#N)c3nc4cc(Cl)ccc4o3)cc2)nc(OC)n1`: the “hERG current change (%, negative = inhibition) at 10uM” value is given as -7.44%.
`CCNS(=O)(=O)c1ccc2nc(NC(=O)c3cccnc3)sc2c1`: the “hERG current change (%, negative = inhibition) at 10uM” value is given as -1.78%.
In the case of `CCCCn1c(C)cc2cc(O)ccc21`, the “hERG current change (%, negative = inhibition) at 10uM” value is reported as -16.8%.
`O=C1C2C3C=CC(C3)C2C(=O)N1c1ccc(-c2nc3ccccc3c(=O)o2)cc1` (centres unmarked): the “hERG current change (%, negative = inhibition) at 10uM” value is 19.6%.
Next, `COc1ccc(C(=O)c2c3ccc([N+](=O)[O-])cc3[n+]([O-])n2CCC[NH3+])cc1.[Cl-]`: -47.4%; `CCOC(=O)C1=C(COC(=O)C2CC(=O)N(c3ccc(C)cc3)C2)NC(=O)NC1C` (centres unmarked): -7.55%; `Cc1ccc2nc(-c3ccc(-c4ccccn4)s3)cn2c1`: -1.76%.
Regarding `COc1ccc(N(CC(=O)Nc2cccc([N+](=O)[O-])c2C)S(C)(=O)=O)cc1OC`, the “hERG current change (%, negative = inhibition) at 10uM” value stood at -7.79%.
On to `C(=C\c1ccncc1)/c1ccccc1`, for which the “hERG current change (%, negative = inhibition) at 10uM” value was -10.6%.
As to `Cc1nn(C)cc1C(C)Nc1nc2nonc2nc1N1CCCCC1` (centres unmarked), the “hERG current change (%, negative = inhibition) at 10uM” value is on record as 0.196%.
With `CCCOc1ccc(C(=O)OCCN(CC)CC)cc1N.Cl`, the “hERG current change (%, negative = inhibition) at 10uM” value is given as -51.9%.
In the case of `CN(C)C(=O)/C(=C\c1ccc(-c2cccc([N+](=O)[O-])c2)o1)NC(=O)c1ccccc1`, the “hERG current change (%, negative = inhibition) at 10uM” value is listed as -47.9%.
Next, `CCOc1ccc(Br)cc1/C(C)=N\NC1=NCCN1.Cl`: -48.6%.
As for `Cc1onc(-c2c(F)cccc2Cl)c1C(=O)N(C)C1CCCCC1`, the “hERG current change (%, negative = inhibition) at 10uM” value is given as 2.65%.
For `O=C(COC(=O)COc1ccccc1[N+](=O)[O-])Nc1cccc(Br)c1`, the “hERG current change (%, negative = inhibition) at 10uM” value is reported as 9.05%.
As to `O=C(Cc1ccc(Cl)cc1)Nc1ccc(CN2CCCCC2)cc1`, the “hERG current change (%, negative = inhibition) at 10uM” value is recorded as -64.9%.
Next, `O=C(CCN1C(=O)/C(=C\c2cccc(Br)c2)SC1=S)NCCCN1CCOCC1`: -63.4%.
Consider `CC(=O)Nc1nnc(COc2ccc(Cl)cc2)s1`, for which the “hERG current change (%, negative = inhibition) at 10uM” value is given as 30.7%.
Next, `COc1cccc2cc(C(=O)NCc3ccc(Cl)cc3)c(=O)oc12`: 14.4%.
In the case of `Cc1cc(C(=O)O)cc(Br)c1N`, the “hERG current change (%, negative = inhibition) at 10uM” value is reported as 4.61%.
With `O=[N+]([O-])c1ccc(NCc2ccc(Cl)cc2)nc1`, the “hERG current change (%, negative = inhibition) at 10uM” value is listed as 0.977%.
As to `COc1ccc(CNC(=O)C(C)N2CCN(S(=O)(=O)c3ccccc3F)CC2)cc1` (centres unmarked), the “hERG current change (%, negative = inhibition) at 10uM” value is recorded as -15.9%.
For `COc1ccc(-c2cc(C3CCN(c4ncccc4[N+](=O)[O-])CC3)[nH]n2)cc1` the value was -5.85%; for `Cc1csc2ncnc(NC3CCN(Cc4ccccc4)CC3)c12`, -65.5%.
For `COc1ccc(S(=O)(=O)N2CCOCC2)cc1NC(=O)CSc1nnc2ccccn12`, the “hERG current change (%, negative = inhibition) at 10uM” value is on record as 5.54%.
Turning to `CC12CCC(=O)N1C(C(=O)Nc1ccccc1N1CCCCC1)CS2` (centres unmarked), the “hERG current change (%, negative = inhibition) at 10uM” value is -15.9%.
Next, `C=CCn1c(COc2ccc(Cl)cc2)nnc1SCC(=O)N1CC(=O)Nc2ccccc21`: -63.5%.
On to `O=C(Nc1cccc(C(=O)O)c1)/C(=C\c1ccc2c(c1)OCO2)NC(=O)c1ccc(Br)cc1`, for which the “hERG current change (%, negative = inhibition) at 10uM” value is reported as 17.9%.
In the case of `C/C(=N\NC(=O)c1cc2ccccc2cc1O)c1ccccn1`, the “hERG current change (%, negative = inhibition) at 10uM” value is given as -3.94%.
In the case of `Cn1ncc2c(Nc3ccc([N+](=O)[O-])cc3)nc(Cl)nc21`, the “hERG current change (%, negative = inhibition) at 10uM” value amounted to 18.9%.
On to `CCN(CC(=O)NCc1ccc(F)cc1)C(=O)COc1ccc2ccccc2c1`, for which the “hERG current change (%, negative = inhibition) at 10uM” value is on record as -70.5%.
Turning to `Cc1ccc(-n2cccn2)c(CN2CCCC(C(=O)c3sccc3C)C2)c1` (centres unmarked), the “hERG current change (%, negative = inhibition) at 10uM” value is given as -85.4%.
As for `COCCCN1C(=O)c2ccc(C(=O)O)cc2C1=O`, the “hERG current change (%, negative = inhibition) at 10uM” value was found to be -0.568%.
`O=C(CN(c1cccc([N+](=O)[O-])c1)S(=O)(=O)c1ccccc1)NCc1ccccc1`: the “hERG current change (%, negative = inhibition) at 10uM” value is on record as -68.5%.
As for `C#C[C@]1(O)CCC2C3CCC4=Cc5oncc5CC4(C)C3CCC21C` (some centres unmarked), the “hERG current change (%, negative = inhibition) at 10uM” value is recorded as -3.2%.
For `CCN(CC)C(=O)c1n[nH]c(=O)c2ccccc12`, the “hERG current change (%, negative = inhibition) at 10uM” value is 4%.
For the molecule `COc1cccc(CN2CCCC(C(=O)c3ccc4c(c3)OCO4)C2)c1O` (centres unmarked), the “hERG current change (%, negative = inhibition) at 10uM” value is -65.5%.
`O=C(NCc1ccccc1Cl)C1CCN(S(=O)(=O)c2ccc(-n3cnnn3)cc2)CC1`: the “hERG current change (%, negative = inhibition) at 10uM” value was -27.3%.
Next, `Cc1ccc(Oc2ncccc2/C=N/OCc2ccc(Cl)cc2Cl)cc1`: 14.7%.
As for `O=C(c1ccc2ccccc2c1)N1CCCC1`, the “hERG current change (%, negative = inhibition) at 10uM” value is given as 19.2%.
Regarding `COc1ccc(C2(CNS(=O)(=O)c3ccccc3)CCOCC2)cc1`, the “hERG current change (%, negative = inhibition) at 10uM” value was found to be -4.62%.
With `O=C(NCc1ccc(Cl)cc1)C1CCN(C(=O)c2ccco2)CC1`, the “hERG current change (%, negative = inhibition) at 10uM” value is -41.4%.
For the molecule `COC(=O)CCCC1=CC2=C(c3ccccc3)C(=O)C(C)(OC(=O)C3CCCC3)C(=O)C2=CN1CC1CC1` (centres unmarked), the “hERG current change (%, negative = inhibition) at 10uM” value stood at -39.9%.
For `Cc1ccc2oc(-c3ccccc3)nc2c1`, the “hERG current change (%, negative = inhibition) at 10uM” value is recorded as 11.3%.
For `COCCn1nnnc1CN1CCC(Cc2ccccc2)CC1.Cl` the value was -3.18%.
In the case of `N=c1oc2ccccc2cc1C(=O)Nc1ccc(F)cc1`, the “hERG current change (%, negative = inhibition) at 10uM” value is 16.5%.
`CCOP(=S)(OCC)Oc1cc(C)oc(=O)c1Cl`: the “hERG current change (%, negative = inhibition) at 10uM” value is 19.6%.
For `CC(=O)C(c1ccccc1)C(c1ccccc1)C(C)[N+](=O)[O-]` (centres unmarked) the value was 14.3%; for `O=[N+]([O-])c1ccc(N(CC(O)CN2CCCCC2)S(=O)(=O)c2ccccc2)cc1` (centres unmarked), -74%; for `COc1cccc(C(=O)NC(=S)N2CCN(c3ccc(C(F)(F)F)cc3[N+](=O)[O-])CC2)c1`, 1.6%.
Regarding `CC(=O)OCCNC(=O)c1cc2ccccc2oc1=O`, the “hERG current change (%, negative = inhibition) at 10uM” value amounted to 9.06%.
In the case of `O=C(c1ccco1)N1CCN(Cc2ccc(Cl)cc2)CC1`, the “hERG current change (%, negative = inhibition) at 10uM” value is listed as -14%.
For the molecule `CCn1c(=O)cc(OCC(=O)NCc2ccco2)c2ccccc21`, the “hERG current change (%, negative = inhibition) at 10uM” value is 0.766%.
Consider `O=C(NCCc1ccc(Cl)cc1)/C(=C/c1cccnc1)NC(=O)c1ccccc1`, for which the “hERG current change (%, negative = inhibition) at 10uM” value was -70.9%.
For the molecule `CCC(C(=O)NC1CCCCC1)n1c2ccccc2c2nc(=O)cc(C)n21` (centres unmarked), the “hERG current change (%, negative = inhibition) at 10uM” value was 10.4%.
For `c1coc(-c2nc3c4c5c(sc4ncn3n2)CCCC5)c1` the value was 10.6%; for `COCc1ccc(CN2CCCC(CO)(Cc3cccc(OC)c3)C2)o1` (centres unmarked), -26.2%.
For `COc1cccc(-c2ccc(NC(=O)C3CCCN(Cc4cnn(C)c4)C3)cc2)c1` (centres unmarked) the value was -37%; for `CCC(=O)N1CCN(c2ccccc2NC(=O)c2cccs2)CC1`, -50.4%.
For `Cn1nc([N+](=O)[O-])nc1Oc1ccccc1` the value was -5.63%.
Regarding `CC12CC3CC(C)(C1)CC(NCc1ccncc1)(C3)C2.Cl`, the “hERG current change (%, negative = inhibition) at 10uM” value was -58.7%.
Consider `COc1ccc(-n2c(C)cc(C)c(C(C)=O)c2=S)cc1`, for which the “hERG current change (%, negative = inhibition) at 10uM” value is -2.39%.
Turning to `COc1ccc(C(=O)N2CCN(c3cccc(Cl)c3)CC2)c(OC)c1`, the “hERG current change (%, negative = inhibition) at 10uM” value was found to be -44.6%.
Next, `Cc1cccc(C(=O)OCC(=O)c2c(N)n(CC(C)C)c(=O)n(C)c2=O)c1O`: -15.2%.
Regarding `COc1ccc(CCNC(=O)C(=O)c2c(C)[nH]c3ccccc23)cc1`, the “hERG current change (%, negative = inhibition) at 10uM” value is recorded as 6.09%.
Consider `Cc1ccc(C(=O)N/C(=C\c2cccc([N+](=O)[O-])c2)C(=O)Nc2cccc(C(=O)O)c2)cc1`, for which the “hERG current change (%, negative = inhibition) at 10uM” value is 15.2%.
For `COC(=O)c1ccc(NS(=O)(=O)c2cc3c4c(c2)C(C)C(=O)N4CCC3)cc1` (centres unmarked) the value was 2.73%.

The record behind these values is article PMC4336329 (PLoS ONE, 2015).
